# ChEMBL document CHEMBL1961873, “Compounds: GSK PKIS; Assays: Nanosyn kinase panel” (2012)
# Columns and labels:
# [1] = target: Tyrosine-protein kinase CSK (Homo sapiens) (UniProt P41240); settings: at 1 µM;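 further: each value is an averaged inhibition reading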
# [2] = target: T1, Discoidin domain-containing receptor 2 (Homo sapiens) (UniProt Q16832); settings: at 0.1 µM
# T1 sequence (whole entry): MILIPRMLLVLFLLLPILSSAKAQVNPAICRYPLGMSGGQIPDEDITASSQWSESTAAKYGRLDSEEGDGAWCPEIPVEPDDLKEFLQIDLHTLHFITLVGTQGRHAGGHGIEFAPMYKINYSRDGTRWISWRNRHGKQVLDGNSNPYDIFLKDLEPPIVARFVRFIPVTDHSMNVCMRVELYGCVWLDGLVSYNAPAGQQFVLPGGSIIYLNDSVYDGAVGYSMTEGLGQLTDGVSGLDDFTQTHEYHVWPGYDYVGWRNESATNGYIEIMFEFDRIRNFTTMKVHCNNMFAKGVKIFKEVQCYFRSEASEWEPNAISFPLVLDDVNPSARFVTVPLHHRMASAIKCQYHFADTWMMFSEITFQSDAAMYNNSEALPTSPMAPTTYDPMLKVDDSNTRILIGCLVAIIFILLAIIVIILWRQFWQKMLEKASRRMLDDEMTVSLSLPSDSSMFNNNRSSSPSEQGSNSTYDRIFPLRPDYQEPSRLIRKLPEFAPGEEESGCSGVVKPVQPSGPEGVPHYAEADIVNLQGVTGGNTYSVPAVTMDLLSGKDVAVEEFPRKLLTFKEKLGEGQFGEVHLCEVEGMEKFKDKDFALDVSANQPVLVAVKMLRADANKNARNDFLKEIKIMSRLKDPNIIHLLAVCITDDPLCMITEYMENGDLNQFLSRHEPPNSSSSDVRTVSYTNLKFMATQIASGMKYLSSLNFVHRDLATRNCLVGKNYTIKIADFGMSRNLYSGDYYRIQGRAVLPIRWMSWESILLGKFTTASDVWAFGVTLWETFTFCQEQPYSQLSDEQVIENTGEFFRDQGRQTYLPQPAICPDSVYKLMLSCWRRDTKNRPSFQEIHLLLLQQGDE
# [3] = target: T1, Discoidin domain-containing receptor 2 (Homo sapiens); settings: at 1 µM
# [4] = target: Epidermal growth factor receptor (Homo sapiens) (UniProt P00533); settings: at 0.1 µM
# [5] = target: Epidermal growth factor receptor (Homo sapiens) (UniProt P00533); settings: at 1 µM
# [6] = system: Epidermal growth factor receptor (Homo sapiens), P00533 [L858R]; settings: at 0.1 µM
# Epidermal growth factor receptor (Homo sapiens), P00533 [L858R], sequence (P00533 whole entry L858R): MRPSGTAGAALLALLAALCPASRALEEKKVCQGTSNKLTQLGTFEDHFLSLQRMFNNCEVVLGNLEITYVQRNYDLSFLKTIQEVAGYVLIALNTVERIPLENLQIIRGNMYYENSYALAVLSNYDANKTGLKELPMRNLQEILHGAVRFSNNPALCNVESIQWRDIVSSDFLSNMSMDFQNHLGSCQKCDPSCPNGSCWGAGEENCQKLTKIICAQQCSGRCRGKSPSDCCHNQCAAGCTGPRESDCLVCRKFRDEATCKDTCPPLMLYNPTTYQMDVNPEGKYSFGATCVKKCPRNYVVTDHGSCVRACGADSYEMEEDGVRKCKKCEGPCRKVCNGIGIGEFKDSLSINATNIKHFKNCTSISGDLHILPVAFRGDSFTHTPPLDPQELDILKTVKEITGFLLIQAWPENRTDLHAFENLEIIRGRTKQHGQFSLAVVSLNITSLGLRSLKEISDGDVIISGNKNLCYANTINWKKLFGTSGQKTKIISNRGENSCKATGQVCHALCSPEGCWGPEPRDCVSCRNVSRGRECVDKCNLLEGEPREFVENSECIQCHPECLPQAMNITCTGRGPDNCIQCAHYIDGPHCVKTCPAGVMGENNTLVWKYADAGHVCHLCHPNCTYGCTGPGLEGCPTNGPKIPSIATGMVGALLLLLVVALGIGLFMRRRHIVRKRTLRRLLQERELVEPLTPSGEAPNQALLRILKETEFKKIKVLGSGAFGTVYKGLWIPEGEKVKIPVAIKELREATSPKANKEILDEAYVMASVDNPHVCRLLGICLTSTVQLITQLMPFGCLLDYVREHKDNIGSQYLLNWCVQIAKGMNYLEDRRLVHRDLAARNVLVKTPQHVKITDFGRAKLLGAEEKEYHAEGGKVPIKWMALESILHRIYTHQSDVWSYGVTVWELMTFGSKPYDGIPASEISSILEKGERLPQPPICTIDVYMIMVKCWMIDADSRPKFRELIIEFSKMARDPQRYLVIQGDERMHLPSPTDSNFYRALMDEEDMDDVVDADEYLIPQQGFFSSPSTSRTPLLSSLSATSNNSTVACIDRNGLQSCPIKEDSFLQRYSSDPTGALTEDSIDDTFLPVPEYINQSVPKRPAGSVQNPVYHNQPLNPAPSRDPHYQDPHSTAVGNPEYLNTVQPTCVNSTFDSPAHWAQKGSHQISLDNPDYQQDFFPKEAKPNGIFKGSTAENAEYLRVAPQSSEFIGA
# [7] = system: Epidermal growth factor receptor (Homo sapiens), P00533 [L858R]; settings: at 1 µM
# [8] = system: Epidermal growth factor receptor (Homo sapiens), P00533 [L861Q]; settings: at 0.1 µM
# Epidermal growth factor receptor (Homo sapiens), P00533 [L861Q], sequence (P00533 whole entry L861Q): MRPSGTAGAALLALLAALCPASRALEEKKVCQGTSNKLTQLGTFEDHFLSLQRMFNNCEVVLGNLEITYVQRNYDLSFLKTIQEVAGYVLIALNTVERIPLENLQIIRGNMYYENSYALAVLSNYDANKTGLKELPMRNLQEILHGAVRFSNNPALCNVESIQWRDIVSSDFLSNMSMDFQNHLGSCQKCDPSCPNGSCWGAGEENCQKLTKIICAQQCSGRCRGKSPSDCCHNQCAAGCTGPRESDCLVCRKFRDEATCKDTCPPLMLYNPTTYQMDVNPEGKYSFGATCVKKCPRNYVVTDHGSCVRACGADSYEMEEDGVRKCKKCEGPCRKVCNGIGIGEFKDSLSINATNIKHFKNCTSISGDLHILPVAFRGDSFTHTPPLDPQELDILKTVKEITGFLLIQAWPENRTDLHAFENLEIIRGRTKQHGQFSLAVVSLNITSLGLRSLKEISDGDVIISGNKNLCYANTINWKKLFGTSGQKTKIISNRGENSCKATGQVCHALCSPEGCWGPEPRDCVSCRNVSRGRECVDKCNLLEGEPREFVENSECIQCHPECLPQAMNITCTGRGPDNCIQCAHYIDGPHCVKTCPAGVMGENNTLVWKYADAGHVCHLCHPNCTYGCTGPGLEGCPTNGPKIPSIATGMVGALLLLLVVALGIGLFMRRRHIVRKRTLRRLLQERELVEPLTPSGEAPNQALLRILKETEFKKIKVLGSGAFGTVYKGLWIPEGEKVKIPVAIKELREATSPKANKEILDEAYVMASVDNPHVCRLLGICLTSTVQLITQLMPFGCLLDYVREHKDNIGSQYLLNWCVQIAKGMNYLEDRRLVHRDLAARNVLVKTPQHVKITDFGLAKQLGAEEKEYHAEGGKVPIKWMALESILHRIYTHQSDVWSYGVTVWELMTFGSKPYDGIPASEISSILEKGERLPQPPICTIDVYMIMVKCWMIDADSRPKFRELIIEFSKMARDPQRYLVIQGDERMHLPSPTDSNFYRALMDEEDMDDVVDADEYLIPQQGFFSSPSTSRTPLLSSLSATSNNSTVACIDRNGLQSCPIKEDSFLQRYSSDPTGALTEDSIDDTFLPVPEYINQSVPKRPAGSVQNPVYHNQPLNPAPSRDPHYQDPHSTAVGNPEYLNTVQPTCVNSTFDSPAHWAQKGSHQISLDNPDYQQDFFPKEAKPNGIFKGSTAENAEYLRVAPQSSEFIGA
# [9] = system: Epidermal growth factor receptor (Homo sapiens), P00533 [L861Q]; settings: at 1 µM
# [10] = system: Epidermal growth factor receptor (Homo sapiens), P00533 [T790M]; settings: at 0.1 µM
# Epidermal growth factor receptor (Homo sapiens), P00533 [T790M], sequence (P00533 whole entry T790M): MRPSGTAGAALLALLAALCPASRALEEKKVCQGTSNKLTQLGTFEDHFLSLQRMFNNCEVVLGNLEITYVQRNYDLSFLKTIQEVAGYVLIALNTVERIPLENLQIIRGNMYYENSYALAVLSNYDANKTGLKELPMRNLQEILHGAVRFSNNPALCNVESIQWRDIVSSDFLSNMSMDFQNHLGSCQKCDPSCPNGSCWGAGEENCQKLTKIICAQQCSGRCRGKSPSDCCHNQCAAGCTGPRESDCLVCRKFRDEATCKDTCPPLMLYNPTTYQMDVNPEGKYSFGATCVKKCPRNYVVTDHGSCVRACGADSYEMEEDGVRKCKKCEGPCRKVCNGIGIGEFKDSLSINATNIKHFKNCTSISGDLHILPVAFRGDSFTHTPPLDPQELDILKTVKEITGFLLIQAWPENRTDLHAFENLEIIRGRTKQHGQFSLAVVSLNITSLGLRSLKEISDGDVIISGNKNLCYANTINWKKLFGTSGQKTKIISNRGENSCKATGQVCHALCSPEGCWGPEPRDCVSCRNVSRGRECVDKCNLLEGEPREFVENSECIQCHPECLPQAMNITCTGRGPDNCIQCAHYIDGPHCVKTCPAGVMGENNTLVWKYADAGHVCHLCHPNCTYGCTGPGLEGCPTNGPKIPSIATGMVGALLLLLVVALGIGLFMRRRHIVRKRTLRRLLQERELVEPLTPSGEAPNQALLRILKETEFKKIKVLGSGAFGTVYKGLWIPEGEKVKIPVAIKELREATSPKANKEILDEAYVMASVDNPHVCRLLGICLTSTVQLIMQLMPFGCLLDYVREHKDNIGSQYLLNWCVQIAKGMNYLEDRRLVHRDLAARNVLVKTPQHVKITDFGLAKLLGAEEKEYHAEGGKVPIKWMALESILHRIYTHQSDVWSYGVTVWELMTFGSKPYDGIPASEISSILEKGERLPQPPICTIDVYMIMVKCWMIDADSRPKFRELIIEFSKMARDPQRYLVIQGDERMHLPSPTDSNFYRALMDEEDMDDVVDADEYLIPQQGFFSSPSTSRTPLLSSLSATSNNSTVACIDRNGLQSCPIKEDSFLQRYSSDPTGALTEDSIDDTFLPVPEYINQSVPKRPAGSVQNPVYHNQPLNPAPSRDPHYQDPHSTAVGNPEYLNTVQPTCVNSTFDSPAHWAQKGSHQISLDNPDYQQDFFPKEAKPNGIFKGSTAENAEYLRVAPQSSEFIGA
# Tyrosine-protein kinase CSK (Homo sapiens), sequence (P41240 2-450 limits assumed): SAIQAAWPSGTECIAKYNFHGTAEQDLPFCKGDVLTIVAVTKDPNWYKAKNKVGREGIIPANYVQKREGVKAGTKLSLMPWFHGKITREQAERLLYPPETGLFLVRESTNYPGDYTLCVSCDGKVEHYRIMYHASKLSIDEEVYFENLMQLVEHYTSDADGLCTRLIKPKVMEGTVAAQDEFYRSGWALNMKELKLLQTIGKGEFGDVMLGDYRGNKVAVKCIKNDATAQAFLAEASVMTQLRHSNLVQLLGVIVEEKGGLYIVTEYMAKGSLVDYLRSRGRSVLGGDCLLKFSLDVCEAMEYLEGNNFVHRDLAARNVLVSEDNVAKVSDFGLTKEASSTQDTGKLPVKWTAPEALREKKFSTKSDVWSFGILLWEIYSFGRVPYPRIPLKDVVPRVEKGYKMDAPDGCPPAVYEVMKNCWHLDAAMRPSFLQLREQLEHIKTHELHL
SMILES,inhibition [1] [%],inhibition [2] [%],inhibition [3] [%],inhibition [4] [%],inhibition [5] [%],inhibition [6] [%],inhibition [7] [%],inhibition [8] [%],inhibition [9] [%],inhibition [10] [%]
c1ccc(-c2nc3n(c2-c2ccc4c(c2)OCO4)CCC3)nc1,1.76,0.99,0.78,1.53,0.21,0.88,-1.2,0.86,1.07,0.12
Cc1cccc2c1NC(=O)/C2=N\Nc1ccc(S(N)(=O)=O)cc1,4.79,1.44,1.81,5.97,9.39,3.74,5.52,1.86,0.73,-0.7
COc1ccc(-c2oc3ncnc(N)c3c2-c2ccc(NC(=O)Nc3cc(C(F)(F)F)ccc3F)cc2)cc1,61,56.3,87.3,2.43,2.22,3.73,6.19,4.81,7.85,1.19
CC(C)COC(=O)c1ccc2c(c1)/C(=C/Nc1ccc(S(N)(=O)=O)cc1)C(=O)N2,-1.85,-1.05,2.05,1.64,4.58,-0.29,0.49,-1.62,-0.46,-1.76
Nc1nc(-c2ccc(F)cc2)c(-c2ccc3ncccc3n2)s1,5.38,0.01,-5.99,2.98,21.7,13.1,60.5,6.11,22.4,1.84
COc1ccc2c(-c3ccnc(Nc4cccc(OC(F)(F)F)c4)n3)cnn2n1,12.2,1.53,3.16,1.3,2.97,4.17,5.43,2.8,4.76,2.35
O=S(=O)(CCNCc1ccc(-c2ccc3ncnc(Nc4ccc(OCc5cccc(F)c5)c(Cl)c4)c3c2)o1)c1ccccc1,6.6,5.04,6.18,65.3,83.3,32.6,79.5,39.2,78.2,2.92
CCn1c(-c2nonc2N)nc2ccccc21,-0.41,1.73,2.19,2.08,1.93,3.02,0.86,1.96,0.53,-0.1
COc1ccc(CNC(=O)c2ccc(-c3cc(-c4nnc(C)o4)ccc3C)cc2)cc1,6.32,4.36,4.67,2.84,4.15,0.12,8.38,1.79,7.03,1.31
Cc1ccc2c(-c3ccnc(Nc4ccccc4)n3)c(-c3ccc(F)cc3)nn2n1,14.5,31.2,83.3,47.1,78.4,85.8,97.4,51.8,87.8,8.63
COc1ccc(-c2cc(-c3c[nH]nc3-c3ccccn3)ccn2)cc1,10.3,2.09,3.66,1.65,6.06,1.51,8.95,4.61,4.33,2.05
CNC(=O)c1cccc(C#Cc2cncnc2Nc2ccc(OCc3cccc(F)c3)c(Cl)c2)c1,3.24,0.18,4.52,62.1,82.2,13.8,62.1,25.9,45.7,1.03
CC1=C(C(=O)Nc2cc(Cl)c3[nH]ncc3c2)C(c2ccc(C(F)(F)F)cc2)CC(=O)N1 (stereo not given),2.47,1.75,1.35,-1.31,5.03,2.16,7.45,2.03,2.45,1.57
c1ccc(COc2ccc(Nc3ncnc4ccc(-c5ccco5)cc34)cc2)cc1,1.89,0.26,1.14,64.3,86.1,9.89,39.4,22.1,36.1,1.47
N#Cc1c(NC(=O)c2ccc(F)cc2)sc2c1CCCC2,0.65,0.36,-0.2,0.63,1.78,0.66,2.49,-0.06,-1.78,-0.49
CCn1c(-c2nonc2N)nc2c(C#CC(C)(C)O)ncc(OC3CCNCC3)c21,1.26,0.94,1.03,1.89,3.18,-0.6,2.18,-0.91,-0.16,-0.25
